# Measured values reported in publication PMC7862700, “An all-to-all approach to the identification of sequence-specific readers for epigenetic DNA modifications on cytosine”.
# Assays:
# Test in all cases: DAPPL (digital affinity profiling via proximity ligation, sequencing); 10 mM Tris-HCl pH 7.5, 50 mM NaCl, 1 mM DTT, 4% glycerol, room temperature, 30 min; GST-TFs on glutathione beads, 16-mer random dsDNA library, 0.1% formaldehyde crosslink after washing; high values mean tight binding
# FLI1 = molecular target: T1, FLI1 (Homo sapiens, UniProt Q01543 1-452); conditions: protein: recombinant; tags: N-terminal GST; dsDNA, one strand shown
# T1 sequence: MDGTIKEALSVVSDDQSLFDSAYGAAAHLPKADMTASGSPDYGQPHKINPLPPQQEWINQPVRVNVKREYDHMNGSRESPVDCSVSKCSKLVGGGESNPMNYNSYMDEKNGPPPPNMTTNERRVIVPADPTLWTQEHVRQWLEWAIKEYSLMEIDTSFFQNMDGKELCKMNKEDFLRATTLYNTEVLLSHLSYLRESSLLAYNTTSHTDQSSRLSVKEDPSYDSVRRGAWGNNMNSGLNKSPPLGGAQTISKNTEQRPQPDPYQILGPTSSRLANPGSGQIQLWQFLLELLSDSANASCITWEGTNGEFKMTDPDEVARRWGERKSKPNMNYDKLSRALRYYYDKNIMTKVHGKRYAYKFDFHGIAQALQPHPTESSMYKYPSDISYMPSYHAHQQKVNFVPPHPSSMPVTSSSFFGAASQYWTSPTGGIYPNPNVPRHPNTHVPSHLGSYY
# Summary of the method: (§1)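 GST fusions of human transcription factors were expressed in yeast and captured with glutathione beads. Once given DNA barcodes and pooled alongside a tag-only sample, they were incubated for 30 min at room temperature with 200 nmole of a random double-stranded 16-mer DNA library in Tris/NaCl/DTT/glycerol buffer, then washed, crosslinked (0.1% formaldehyde), proximity-ligated, PCR-amplified and sequenced on an Illumina NextSeq500. The binding signal of each hexamer is its read frequency for a factor divided by its frequency for the tag-only sample.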
# ELK1 = molecular target: T2, ELK1 (Homo sapiens, UniProt P19419 1-428); conditions: protein: recombinant; tags: N-terminal GST; dsDNA, one strand shown
# T2 sequence: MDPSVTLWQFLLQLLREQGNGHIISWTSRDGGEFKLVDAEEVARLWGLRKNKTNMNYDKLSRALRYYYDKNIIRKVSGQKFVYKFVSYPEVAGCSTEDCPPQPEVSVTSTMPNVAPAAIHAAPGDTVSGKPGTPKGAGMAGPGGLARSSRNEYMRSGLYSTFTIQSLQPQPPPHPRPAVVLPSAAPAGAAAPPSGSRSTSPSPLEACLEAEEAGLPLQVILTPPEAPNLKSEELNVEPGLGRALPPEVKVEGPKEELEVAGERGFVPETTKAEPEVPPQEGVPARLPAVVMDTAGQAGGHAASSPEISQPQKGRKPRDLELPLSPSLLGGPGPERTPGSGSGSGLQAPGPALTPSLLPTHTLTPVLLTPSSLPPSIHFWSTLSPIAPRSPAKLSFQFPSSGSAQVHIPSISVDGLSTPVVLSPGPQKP
# Summary of the method: as §1
# GABPA = molecular target: T3, GABPA (Homo sapiens, UniProt Q06546 1-454); conditions: protein: recombinant; tags: N-terminal GST; dsDNA, one strand shown
# T3 sequence: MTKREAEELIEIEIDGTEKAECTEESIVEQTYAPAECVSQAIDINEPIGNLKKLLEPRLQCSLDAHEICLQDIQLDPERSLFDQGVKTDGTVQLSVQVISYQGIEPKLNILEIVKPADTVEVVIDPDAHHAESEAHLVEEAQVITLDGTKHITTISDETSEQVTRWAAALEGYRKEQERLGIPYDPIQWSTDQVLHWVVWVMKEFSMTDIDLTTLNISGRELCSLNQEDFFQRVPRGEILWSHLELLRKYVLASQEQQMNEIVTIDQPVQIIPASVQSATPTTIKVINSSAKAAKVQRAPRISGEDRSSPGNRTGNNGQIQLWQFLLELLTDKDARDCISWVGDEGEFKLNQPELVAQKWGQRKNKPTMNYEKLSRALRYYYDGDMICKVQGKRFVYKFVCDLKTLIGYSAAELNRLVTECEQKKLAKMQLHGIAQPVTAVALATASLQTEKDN
# Summary of the method: as §1
# ERG = molecular target: T4, ERG (Homo sapiens, UniProt P11308 1-479); conditions: protein: recombinant; tags: N-terminal GST; dsDNA, one strand shown
# T4 sequence: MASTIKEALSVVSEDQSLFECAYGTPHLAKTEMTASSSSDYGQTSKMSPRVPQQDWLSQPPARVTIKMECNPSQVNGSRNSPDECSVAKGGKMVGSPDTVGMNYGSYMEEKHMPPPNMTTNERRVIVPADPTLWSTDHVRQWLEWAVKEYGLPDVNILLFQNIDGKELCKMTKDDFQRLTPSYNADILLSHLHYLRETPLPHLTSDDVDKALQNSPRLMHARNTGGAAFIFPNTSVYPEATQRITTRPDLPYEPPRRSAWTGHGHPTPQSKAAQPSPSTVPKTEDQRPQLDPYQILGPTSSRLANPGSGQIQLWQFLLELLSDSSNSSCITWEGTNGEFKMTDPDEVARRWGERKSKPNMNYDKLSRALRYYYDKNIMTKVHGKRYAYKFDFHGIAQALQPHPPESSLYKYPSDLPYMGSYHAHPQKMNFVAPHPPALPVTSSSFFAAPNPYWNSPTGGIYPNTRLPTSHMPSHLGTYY
# Summary of the method: as §1
# ELF1 = ELF1 (Homo sapiens, UniProt P32519 1-619); conditions: protein: recombinant; tags: N-terminal GST; dsDNA, one strand shown
# ELF1, sequence (P32519 whole entry): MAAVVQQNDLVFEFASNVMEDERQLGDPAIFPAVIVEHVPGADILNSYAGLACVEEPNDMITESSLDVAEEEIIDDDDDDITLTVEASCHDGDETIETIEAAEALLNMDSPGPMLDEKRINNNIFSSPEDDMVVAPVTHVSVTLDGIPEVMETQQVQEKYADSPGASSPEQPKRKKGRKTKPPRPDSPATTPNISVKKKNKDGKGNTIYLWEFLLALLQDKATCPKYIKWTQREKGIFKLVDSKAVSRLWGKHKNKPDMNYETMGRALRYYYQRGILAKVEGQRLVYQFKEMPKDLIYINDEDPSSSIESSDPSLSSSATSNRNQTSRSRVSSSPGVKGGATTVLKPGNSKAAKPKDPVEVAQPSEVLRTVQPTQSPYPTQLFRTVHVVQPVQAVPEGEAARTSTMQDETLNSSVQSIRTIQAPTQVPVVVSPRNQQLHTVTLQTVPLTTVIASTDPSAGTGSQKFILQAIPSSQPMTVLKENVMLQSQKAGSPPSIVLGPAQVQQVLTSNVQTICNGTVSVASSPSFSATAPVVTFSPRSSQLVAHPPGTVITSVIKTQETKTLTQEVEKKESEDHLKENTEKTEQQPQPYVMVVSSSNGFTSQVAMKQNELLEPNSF
# Summary of the method: as §1
# EHF = molecular target: T5, EHF (Homo sapiens, UniProt Q9NZC4 1-300); conditions: protein: recombinant; tags: N-terminal GST; dsDNA, one strand shown
# T5 sequence: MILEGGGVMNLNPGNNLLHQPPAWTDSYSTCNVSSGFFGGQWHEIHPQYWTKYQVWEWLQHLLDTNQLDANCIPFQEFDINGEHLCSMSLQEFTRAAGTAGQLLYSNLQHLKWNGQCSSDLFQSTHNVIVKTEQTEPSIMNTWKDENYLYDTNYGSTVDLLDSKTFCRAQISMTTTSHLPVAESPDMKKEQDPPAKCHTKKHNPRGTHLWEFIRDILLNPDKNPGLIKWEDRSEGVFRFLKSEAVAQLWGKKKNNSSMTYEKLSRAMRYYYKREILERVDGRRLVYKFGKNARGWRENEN
# Summary of the method: as §1
# SPI1 = SPI1 (Homo sapiens, UniProt P17947 1-270); conditions: protein: recombinant; tags: N-terminal GST; dsDNA, one strand shown
# Summary of the method: as §1
# SPIB = SPIB (Homo sapiens, UniProt Q01892 1-262); conditions: protein: recombinant; tags: N-terminal GST; dsDNA, one strand shown
# SPIB, sequence (Q01892 whole entry): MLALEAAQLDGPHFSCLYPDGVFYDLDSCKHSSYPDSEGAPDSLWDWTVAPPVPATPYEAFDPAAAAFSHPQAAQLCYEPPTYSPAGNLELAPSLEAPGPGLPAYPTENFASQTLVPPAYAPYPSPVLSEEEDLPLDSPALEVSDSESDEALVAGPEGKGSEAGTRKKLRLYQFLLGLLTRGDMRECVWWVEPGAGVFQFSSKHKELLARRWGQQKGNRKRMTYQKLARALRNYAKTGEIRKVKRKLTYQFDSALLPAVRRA
# Summary of the method: as §1
# ELK3 = molecular target: T6, ELK3 (Homo sapiens, UniProt P41970 1-407); conditions: protein: recombinant; tags: N-terminal GST; dsDNA, one strand shown
# T6 sequence: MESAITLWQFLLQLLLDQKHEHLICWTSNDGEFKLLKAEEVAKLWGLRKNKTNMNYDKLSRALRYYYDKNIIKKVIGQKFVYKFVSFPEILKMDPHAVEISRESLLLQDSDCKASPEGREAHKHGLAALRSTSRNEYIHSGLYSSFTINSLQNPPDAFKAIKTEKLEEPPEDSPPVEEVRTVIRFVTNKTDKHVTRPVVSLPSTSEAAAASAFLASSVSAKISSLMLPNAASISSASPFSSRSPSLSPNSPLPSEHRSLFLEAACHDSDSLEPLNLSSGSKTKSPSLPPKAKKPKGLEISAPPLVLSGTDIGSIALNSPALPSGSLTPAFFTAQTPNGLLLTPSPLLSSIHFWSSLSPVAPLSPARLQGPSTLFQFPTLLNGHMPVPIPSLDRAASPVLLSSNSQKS
# Summary of the method: as §1
# FEV = molecular target: T7, FEV (Homo sapiens, UniProt Q99581 1-238); conditions: protein: recombinant; tags: N-terminal GST; dsDNA, one strand shown
# T7 sequence: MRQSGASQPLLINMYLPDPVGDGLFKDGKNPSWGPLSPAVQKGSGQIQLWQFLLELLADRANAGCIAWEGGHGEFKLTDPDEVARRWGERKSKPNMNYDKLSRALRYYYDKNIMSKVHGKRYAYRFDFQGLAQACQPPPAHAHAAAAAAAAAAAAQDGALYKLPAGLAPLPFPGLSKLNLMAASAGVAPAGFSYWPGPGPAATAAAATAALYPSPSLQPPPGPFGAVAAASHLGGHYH
# Summary of the method: as §1
# ETV5 = ETV5 (Homo sapiens, UniProt P41161 1-510); conditions: protein: recombinant; tags: N-terminal GST; dsDNA, one strand shown
# ETV5, sequence (P41161 whole entry): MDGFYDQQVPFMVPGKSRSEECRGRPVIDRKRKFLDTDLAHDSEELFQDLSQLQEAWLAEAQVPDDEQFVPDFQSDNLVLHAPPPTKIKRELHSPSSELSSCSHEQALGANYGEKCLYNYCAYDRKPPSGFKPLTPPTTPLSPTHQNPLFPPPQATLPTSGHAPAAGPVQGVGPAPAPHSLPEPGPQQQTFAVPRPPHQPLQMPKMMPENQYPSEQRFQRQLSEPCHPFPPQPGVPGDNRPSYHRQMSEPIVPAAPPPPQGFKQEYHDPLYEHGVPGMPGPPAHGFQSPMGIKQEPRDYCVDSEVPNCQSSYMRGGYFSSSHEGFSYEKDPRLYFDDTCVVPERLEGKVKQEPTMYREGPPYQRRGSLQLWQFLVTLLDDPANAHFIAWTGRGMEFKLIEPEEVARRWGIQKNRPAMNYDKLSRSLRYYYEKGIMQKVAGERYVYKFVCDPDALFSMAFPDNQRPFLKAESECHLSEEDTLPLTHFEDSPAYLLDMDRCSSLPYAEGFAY
# Summary of the method: as §1
# HSF1 = HSF1 (Homo sapiens, UniProt Q00613 1-529); conditions: protein: recombinant; tags: N-terminal GST; chain copies: 3; dsDNA, one strand shown
# HSF1, sequence (Q00613 whole entry): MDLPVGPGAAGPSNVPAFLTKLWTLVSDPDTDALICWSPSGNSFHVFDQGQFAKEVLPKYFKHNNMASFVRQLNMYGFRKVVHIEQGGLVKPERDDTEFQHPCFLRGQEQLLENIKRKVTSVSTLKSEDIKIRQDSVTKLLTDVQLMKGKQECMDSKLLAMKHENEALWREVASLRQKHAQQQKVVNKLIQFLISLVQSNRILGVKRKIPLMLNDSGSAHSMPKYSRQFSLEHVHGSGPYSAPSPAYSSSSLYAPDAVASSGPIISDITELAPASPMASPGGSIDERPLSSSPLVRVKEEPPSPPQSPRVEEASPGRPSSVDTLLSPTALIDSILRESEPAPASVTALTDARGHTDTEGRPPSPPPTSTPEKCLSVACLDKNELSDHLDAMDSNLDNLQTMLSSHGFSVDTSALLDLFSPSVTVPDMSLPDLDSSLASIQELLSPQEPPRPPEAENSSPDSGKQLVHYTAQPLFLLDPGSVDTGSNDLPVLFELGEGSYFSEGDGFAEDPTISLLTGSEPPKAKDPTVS
# Summary of the method: as §1
# SPIC = molecular target: T8, SPIC (Homo sapiens, UniProt Q8N5J4 1-248); conditions: protein: recombinant; tags: N-terminal GST; dsDNA, one strand shown
# T8 sequence: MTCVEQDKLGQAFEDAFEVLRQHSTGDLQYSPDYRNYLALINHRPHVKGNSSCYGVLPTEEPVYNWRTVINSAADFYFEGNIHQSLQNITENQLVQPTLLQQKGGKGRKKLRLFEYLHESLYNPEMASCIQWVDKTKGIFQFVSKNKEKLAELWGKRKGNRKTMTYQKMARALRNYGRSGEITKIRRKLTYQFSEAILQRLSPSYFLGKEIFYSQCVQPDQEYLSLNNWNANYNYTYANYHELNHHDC
# Summary of the method: as §1
# ELF4 = ELF4 (Homo sapiens, UniProt Q99607 1-663); conditions: protein: recombinant; tags: N-terminal GST; dsDNA, one strand shown
# ELF4, sequence (Q99607 whole entry): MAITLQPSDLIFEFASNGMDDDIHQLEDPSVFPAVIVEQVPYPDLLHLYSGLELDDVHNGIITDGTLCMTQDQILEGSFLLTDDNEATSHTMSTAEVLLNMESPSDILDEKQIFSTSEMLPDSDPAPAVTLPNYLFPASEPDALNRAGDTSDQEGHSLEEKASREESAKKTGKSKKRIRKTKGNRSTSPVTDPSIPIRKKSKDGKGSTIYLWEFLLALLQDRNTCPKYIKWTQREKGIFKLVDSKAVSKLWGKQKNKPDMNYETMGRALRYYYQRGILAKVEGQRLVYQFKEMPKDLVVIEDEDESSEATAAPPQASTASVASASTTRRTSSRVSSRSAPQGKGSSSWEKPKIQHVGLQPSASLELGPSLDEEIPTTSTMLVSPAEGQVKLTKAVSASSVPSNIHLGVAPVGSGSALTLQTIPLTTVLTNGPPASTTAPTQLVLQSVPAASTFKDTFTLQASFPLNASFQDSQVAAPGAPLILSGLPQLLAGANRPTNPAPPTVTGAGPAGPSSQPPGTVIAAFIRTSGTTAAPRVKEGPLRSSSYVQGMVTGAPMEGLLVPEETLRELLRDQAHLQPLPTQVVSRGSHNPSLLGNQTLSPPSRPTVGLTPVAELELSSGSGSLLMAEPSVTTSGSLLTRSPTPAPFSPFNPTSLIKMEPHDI
# Summary of the method: as §1
# ELK4 = molecular target: T9, ELK4 (Homo sapiens, UniProt P28324-2 1-405); conditions: protein: recombinant; tags: N-terminal GST; dsDNA, one strand shown
# T9 sequence: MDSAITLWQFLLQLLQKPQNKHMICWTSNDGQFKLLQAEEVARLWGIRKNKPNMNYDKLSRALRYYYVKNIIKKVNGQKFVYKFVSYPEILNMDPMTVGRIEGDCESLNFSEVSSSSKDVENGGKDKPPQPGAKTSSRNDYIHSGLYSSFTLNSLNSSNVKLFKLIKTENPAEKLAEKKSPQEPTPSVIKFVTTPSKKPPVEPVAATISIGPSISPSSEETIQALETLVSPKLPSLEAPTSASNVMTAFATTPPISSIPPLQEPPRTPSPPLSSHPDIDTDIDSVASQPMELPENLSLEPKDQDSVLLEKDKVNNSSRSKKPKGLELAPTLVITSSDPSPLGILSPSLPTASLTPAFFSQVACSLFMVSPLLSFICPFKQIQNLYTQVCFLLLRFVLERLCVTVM
# Summary of the method: as §1
# ETV2 = molecular target: T10, ETV2 (Homo sapiens, UniProt O00321 1-342); conditions: protein: recombinant; tags: N-terminal GST; dsDNA, one strand shown
# T10 sequence: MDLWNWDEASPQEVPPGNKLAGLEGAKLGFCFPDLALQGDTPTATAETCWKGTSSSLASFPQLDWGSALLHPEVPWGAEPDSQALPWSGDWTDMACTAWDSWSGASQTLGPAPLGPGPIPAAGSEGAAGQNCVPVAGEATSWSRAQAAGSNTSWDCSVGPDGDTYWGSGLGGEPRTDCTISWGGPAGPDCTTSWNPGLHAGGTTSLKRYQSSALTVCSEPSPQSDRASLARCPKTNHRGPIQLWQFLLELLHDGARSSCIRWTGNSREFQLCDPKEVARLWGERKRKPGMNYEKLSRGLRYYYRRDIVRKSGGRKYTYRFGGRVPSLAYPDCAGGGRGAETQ
# Summary of the method: as §1
# ELF3 = molecular target: T11, ELF3 (Homo sapiens, UniProt P78545 1-371); conditions: protein: recombinant; tags: N-terminal GST; dsDNA, one strand shown
# T11 sequence: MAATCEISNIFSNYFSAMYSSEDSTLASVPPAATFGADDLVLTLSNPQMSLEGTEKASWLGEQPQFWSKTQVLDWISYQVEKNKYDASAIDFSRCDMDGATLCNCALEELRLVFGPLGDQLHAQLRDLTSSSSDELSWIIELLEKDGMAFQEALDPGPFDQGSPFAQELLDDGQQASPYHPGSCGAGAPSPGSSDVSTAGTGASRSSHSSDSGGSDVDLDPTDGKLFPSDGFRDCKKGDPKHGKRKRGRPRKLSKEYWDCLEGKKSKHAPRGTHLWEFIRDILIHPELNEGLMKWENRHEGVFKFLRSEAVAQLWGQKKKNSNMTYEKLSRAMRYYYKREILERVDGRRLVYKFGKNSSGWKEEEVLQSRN
# Summary of the method: as §1
# CRX = CRX (Homo sapiens, UniProt O43186 1-299); conditions: protein: recombinant; tags: N-terminal GST; dsDNA, one strand shown
# CRX, sequence (O43186 whole entry): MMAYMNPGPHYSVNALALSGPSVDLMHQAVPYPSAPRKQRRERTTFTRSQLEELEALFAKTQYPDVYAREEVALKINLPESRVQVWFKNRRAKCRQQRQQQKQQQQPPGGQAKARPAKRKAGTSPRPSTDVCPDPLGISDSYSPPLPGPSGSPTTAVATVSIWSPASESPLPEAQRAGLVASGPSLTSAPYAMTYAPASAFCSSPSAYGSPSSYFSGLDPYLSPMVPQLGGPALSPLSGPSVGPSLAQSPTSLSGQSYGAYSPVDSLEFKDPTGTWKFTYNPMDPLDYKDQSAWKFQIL
# Summary of the method: as §1
# ETV1 = ETV1 (Homo sapiens, UniProt P50549 1-477); conditions: protein: recombinant; tags: N-terminal GST; dsDNA, one strand shown
# ETV1, sequence (P50549 whole entry): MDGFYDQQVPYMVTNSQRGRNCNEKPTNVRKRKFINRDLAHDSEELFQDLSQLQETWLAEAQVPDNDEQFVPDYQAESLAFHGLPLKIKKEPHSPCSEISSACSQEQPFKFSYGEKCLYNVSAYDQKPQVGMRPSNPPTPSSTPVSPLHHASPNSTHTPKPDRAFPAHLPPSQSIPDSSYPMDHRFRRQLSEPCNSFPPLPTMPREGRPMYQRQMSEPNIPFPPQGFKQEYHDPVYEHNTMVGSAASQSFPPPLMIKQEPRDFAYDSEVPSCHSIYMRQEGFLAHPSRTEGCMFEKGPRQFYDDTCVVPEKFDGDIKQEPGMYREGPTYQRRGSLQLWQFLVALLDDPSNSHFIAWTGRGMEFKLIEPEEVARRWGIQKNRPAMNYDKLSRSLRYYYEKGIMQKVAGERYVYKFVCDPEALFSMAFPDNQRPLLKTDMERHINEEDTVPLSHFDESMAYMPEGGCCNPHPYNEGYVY
# Summary of the method: as §1
sequence,measurement,setting,value
TCATTC,binding signal,FLI1,"1.27 fold enrichment (6-mer frequency, TF over GST control)"
same,binding signal,ELK1,"1.22 fold enrichment (6-mer frequency, TF over GST control)"
same,binding signal,GABPA,"1.26 fold enrichment (6-mer frequency, TF over GST control)"
same,binding signal,ERG,"1.27 fold enrichment (6-mer frequency, TF over GST control)"
same,binding signal,ELF1,"1.28 fold enrichment (6-mer frequency, TF over GST control)"
same,binding signal,EHF,"1.17 fold enrichment (6-mer frequency, TF over GST control)"
same,binding signal,SPI1,"1.24 fold enrichment (6-mer frequency, TF over GST control)"
same,binding signal,SPIB,"1.19 fold enrichment (6-mer frequency, TF over GST control)"
same,binding signal,ELK3,"1.28 fold enrichment (6-mer frequency, TF over GST control)"
same,binding signal,FEV,"1.19 fold enrichment (6-mer frequency, TF over GST control)"
same,binding signal,ETV5,"1.19 fold enrichment (6-mer frequency, TF over GST control)"
same,binding signal,HSF1,"1.5 fold enrichment (6-mer frequency, TF over GST control)"
same,binding signal,SPIC,"1.13 fold enrichment (6-mer frequency, TF over GST control)"
same,binding signal,ELF4,"1.26 fold enrichment (6-mer frequency, TF over GST control)"
same,binding signal,ELK4,"1.34 fold enrichment (6-mer frequency, TF over GST control)"
same,binding signal,ETV2,"1.27 fold enrichment (6-mer frequency, TF over GST control)"
same,binding signal,ELF3,"1.2 fold enrichment (6-mer frequency, TF over GST control)"
same,binding signal,CRX,"1.22 fold enrichment (6-mer frequency, TF over GST control)"
same,binding signal,ETV1,"1.2 fold enrichment (6-mer frequency, TF over GST control)"
